# Assay results published in publication PMC7862700, “An all-to-all approach to the identification of sequence-specific readers for epigenetic DNA modifications on cytosine”.
# How the values were obtained:
# Test in all cases: DAPPL (digital affinity profiling via proximity ligation, sequencing); 10 mM Tris-HCl pH 7.5, 50 mM NaCl, 1 mM DTT, 4% glycerol, room temperature, 30 min; GST-TFs on glutathione beads, 16-mer random dsDNA library, 0.1% formaldehyde crosslink after washing; high values mean tight binding
# Settings in all cases: protein: recombinant; tags: N-terminal GST; dsDNA, one strand shown
# [1] = target: T1, FLI1 (Homo sapiens, UniProt Q01543 1-452)
# T1 sequence: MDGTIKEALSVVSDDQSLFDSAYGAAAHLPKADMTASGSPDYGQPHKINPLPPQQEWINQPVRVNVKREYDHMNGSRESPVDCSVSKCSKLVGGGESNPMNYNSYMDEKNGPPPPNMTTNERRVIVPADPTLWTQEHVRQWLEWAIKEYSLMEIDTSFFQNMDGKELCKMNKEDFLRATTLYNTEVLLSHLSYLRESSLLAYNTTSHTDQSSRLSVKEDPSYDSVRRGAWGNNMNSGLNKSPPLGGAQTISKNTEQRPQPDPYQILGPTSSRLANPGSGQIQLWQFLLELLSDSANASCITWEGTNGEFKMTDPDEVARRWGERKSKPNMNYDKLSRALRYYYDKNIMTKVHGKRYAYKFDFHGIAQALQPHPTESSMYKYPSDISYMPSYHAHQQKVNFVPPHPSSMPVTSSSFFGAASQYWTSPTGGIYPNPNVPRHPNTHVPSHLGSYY
# How it was run: (§1)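 A tag-only sample was pooled with DNA-barcoded human transcription factors that had been expressed in yeast as GST fusions and captured on glutathione beads. The pools were incubated for 30 min at room temperature with 200 nmole of a random double-stranded 16-mer DNA library in Tris/NaCl/DTT/glycerol buffer, then washed, crosslinked with 0.1% formaldehyde, proximity-ligated (BsaI/T4 ligase, 1 h, 37 °C), PCR-amplified and sequenced on an Illumina NextSeq500. Binding signal is each hexamer's read frequency for a factor divided by its frequency for the tag-only sample.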
# [2] = target: T2, ELK1 (Homo sapiens, UniProt P19419 1-428)
# T2 sequence: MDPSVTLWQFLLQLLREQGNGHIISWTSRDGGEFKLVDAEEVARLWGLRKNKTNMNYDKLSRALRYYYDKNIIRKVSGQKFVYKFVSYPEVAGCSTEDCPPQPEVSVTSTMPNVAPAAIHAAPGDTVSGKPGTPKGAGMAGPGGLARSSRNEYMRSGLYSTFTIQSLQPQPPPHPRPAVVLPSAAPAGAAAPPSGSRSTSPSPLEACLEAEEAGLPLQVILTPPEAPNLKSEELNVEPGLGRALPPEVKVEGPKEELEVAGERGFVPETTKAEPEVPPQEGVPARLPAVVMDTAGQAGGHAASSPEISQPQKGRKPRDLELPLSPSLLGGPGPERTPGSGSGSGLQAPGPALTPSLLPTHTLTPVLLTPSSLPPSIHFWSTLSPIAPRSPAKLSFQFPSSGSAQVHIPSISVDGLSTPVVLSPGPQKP
# How it was run: as §1
# [3] = target: T3, GABPA (Homo sapiens, UniProt Q06546 1-454)
# T3 sequence: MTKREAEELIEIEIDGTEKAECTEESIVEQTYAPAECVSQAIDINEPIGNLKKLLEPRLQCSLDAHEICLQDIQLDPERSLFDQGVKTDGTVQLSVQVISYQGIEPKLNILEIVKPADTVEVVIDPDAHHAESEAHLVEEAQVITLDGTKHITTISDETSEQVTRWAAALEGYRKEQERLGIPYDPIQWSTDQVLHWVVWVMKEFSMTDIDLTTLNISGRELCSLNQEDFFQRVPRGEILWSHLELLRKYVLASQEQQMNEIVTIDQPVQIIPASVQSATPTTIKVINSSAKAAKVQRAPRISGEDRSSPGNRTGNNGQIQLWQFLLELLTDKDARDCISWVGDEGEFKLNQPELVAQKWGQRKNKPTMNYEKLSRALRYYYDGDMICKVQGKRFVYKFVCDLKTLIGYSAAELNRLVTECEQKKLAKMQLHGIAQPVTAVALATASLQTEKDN
# How it was run: as §1
# [4] = target: T4, ERG (Homo sapiens, UniProt P11308 1-479)
# T4 sequence: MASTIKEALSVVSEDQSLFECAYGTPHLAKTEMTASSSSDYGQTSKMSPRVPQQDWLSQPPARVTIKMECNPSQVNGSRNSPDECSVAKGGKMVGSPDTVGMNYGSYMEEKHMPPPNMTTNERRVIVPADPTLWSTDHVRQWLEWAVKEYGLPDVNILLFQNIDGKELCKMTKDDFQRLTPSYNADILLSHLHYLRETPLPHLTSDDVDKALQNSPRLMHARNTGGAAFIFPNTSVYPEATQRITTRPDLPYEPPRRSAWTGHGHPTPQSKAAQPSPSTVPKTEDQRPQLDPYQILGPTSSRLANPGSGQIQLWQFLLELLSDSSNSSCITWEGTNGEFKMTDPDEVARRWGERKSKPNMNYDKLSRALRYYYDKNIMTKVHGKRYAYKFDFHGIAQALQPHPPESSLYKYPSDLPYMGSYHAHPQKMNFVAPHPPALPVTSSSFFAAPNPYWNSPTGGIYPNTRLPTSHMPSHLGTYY
# How it was run: as §1
# [5] = target: ELF1 (Homo sapiens, UniProt P32519 1-619)
# How it was run: as §1
# [6] = target: T5, EHF (Homo sapiens, UniProt Q9NZC4 1-300)
# T5 sequence: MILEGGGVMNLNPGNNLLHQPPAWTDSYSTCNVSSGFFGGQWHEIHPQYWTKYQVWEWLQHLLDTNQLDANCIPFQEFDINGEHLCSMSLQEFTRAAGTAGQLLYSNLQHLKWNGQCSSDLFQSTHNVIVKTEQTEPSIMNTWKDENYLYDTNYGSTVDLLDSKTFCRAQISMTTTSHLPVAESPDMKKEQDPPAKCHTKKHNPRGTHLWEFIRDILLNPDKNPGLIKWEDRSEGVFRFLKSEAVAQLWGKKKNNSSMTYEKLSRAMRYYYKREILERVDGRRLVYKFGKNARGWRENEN
# How it was run: as §1
# [7] = target: SPI1 (Homo sapiens, UniProt P17947 1-270)
# How it was run: as §1
# [8] = target: SPIB (Homo sapiens, UniProt Q01892 1-262)
# How it was run: as §1
# [9] = target: T6, ELK3 (Homo sapiens, UniProt P41970 1-407)
# T6 sequence: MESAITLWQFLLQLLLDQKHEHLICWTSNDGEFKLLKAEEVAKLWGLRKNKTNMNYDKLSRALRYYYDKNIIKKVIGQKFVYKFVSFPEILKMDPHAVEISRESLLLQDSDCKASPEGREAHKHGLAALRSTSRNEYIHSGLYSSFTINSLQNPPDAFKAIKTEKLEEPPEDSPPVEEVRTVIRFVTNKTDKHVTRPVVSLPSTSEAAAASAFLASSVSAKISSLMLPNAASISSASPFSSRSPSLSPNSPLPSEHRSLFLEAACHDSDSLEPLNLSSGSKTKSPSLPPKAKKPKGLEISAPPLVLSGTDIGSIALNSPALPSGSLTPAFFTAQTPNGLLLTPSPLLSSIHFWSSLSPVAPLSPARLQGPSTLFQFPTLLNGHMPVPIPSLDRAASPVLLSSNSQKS
# How it was run: as §1
# Sequence of ELF1 (P32519 whole entry): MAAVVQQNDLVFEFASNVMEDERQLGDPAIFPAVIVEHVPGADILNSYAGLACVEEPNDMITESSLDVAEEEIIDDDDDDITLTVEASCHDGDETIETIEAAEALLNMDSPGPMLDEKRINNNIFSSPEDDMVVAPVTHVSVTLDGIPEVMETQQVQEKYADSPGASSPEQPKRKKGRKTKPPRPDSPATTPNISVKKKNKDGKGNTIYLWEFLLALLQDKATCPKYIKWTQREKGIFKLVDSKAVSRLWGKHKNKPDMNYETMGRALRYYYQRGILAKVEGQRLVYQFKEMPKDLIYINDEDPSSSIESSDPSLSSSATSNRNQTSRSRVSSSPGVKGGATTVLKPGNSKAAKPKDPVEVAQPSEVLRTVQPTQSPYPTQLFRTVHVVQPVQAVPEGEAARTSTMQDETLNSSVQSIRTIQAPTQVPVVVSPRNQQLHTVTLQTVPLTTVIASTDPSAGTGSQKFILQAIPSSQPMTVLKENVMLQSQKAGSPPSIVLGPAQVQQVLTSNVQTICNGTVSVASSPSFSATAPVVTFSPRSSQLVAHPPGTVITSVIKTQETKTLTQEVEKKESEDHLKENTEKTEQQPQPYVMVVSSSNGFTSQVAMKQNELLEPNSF
# Sequence of SPIB (Q01892 whole entry): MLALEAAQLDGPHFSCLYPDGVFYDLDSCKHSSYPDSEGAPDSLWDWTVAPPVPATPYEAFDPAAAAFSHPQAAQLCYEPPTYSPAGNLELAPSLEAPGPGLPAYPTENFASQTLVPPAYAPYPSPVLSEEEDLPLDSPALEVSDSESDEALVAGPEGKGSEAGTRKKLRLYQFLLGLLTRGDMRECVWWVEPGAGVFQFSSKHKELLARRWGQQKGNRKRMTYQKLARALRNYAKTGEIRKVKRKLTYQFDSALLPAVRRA
Sequence,binding signal [1],binding signal [2],binding signal [3],binding signal [4],binding signal [5],binding signal [6],binding signal [7],binding signal [8],binding signal [9]
CTGAGC,"1.08 fold enrichment (6-mer frequency, TF over GST control)","1.15 fold enrichment (6-mer frequency, TF over GST control)","1.18 fold enrichment (6-mer frequency, TF over GST control)","1.09 fold enrichment (6-mer frequency, TF over GST control)","1.19 fold enrichment (6-mer frequency, TF over GST control)","1.18 fold enrichment (6-mer frequency, TF over GST control)","1.11 fold enrichment (6-mer frequency, TF over GST control)","1.06 fold enrichment (6-mer frequency, TF over GST control)","1.18 fold enrichment (6-mer frequency, TF over GST control)"
CCTGTA,"1.31 fold enrichment (6-mer frequency, TF over GST control)","1.16 fold enrichment (6-mer frequency, TF over GST control)","1.12 fold enrichment (6-mer frequency, TF over GST control)","1.28 fold enrichment (6-mer frequency, TF over GST control)","1.14 fold enrichment (6-mer frequency, TF over GST control)","1.14 fold enrichment (6-mer frequency, TF over GST control)","1.28 fold enrichment (6-mer frequency, TF over GST control)","1.19 fold enrichment (6-mer frequency, TF over GST control)","1.28 fold enrichment (6-mer frequency, TF over GST control)"
TATACT,"1.25 fold enrichment (6-mer frequency, TF over GST control)","1.41 fold enrichment (6-mer frequency, TF over GST control)","1.43 fold enrichment (6-mer frequency, TF over GST control)","1.29 fold enrichment (6-mer frequency, TF over GST control)","1.39 fold enrichment (6-mer frequency, TF over GST control)","1.39 fold enrichment (6-mer frequency, TF over GST control)","1.35 fold enrichment (6-mer frequency, TF over GST control)","1.36 fold enrichment (6-mer frequency, TF over GST control)","1.43 fold enrichment (6-mer frequency, TF over GST control)"
CATGCC,"1.18 fold enrichment (6-mer frequency, TF over GST control)","1.17 fold enrichment (6-mer frequency, TF over GST control)","1.09 fold enrichment (6-mer frequency, TF over GST control)","1.1 fold enrichment (6-mer frequency, TF over GST control)","1.16 fold enrichment (6-mer frequency, TF over GST control)","1.16 fold enrichment (6-mer frequency, TF over GST control)","1.09 fold enrichment (6-mer frequency, TF over GST control)","1.11 fold enrichment (6-mer frequency, TF over GST control)","1.06 fold enrichment (6-mer frequency, TF over GST control)"
CCTAAC,"1.56 fold enrichment (6-mer frequency, TF over GST control)","1.43 fold enrichment (6-mer frequency, TF over GST control)","1.37 fold enrichment (6-mer frequency, TF over GST control)","1.42 fold enrichment (6-mer frequency, TF over GST control)","1.44 fold enrichment (6-mer frequency, TF over GST control)","1.31 fold enrichment (6-mer frequency, TF over GST control)","1.48 fold enrichment (6-mer frequency, TF over GST control)","1.4 fold enrichment (6-mer frequency, TF over GST control)","1.42 fold enrichment (6-mer frequency, TF over GST control)"
TGTATA,"1.08 fold enrichment (6-mer frequency, TF over GST control)","1.11 fold enrichment (6-mer frequency, TF over GST control)","1.02 fold enrichment (6-mer frequency, TF over GST control)","1.03 fold enrichment (6-mer frequency, TF over GST control)","1.04 fold enrichment (6-mer frequency, TF over GST control)","1.18 fold enrichment (6-mer frequency, TF over GST control)","1.03 fold enrichment (6-mer frequency, TF over GST control)","1.19 fold enrichment (6-mer frequency, TF over GST control)","1.15 fold enrichment (6-mer frequency, TF over GST control)"
TGACTC,"1.49 fold enrichment (6-mer frequency, TF over GST control)","1.39 fold enrichment (6-mer frequency, TF over GST control)","1.4 fold enrichment (6-mer frequency, TF over GST control)","1.39 fold enrichment (6-mer frequency, TF over GST control)","1.36 fold enrichment (6-mer frequency, TF over GST control)","1.27 fold enrichment (6-mer frequency, TF over GST control)","1.27 fold enrichment (6-mer frequency, TF over GST control)","1.42 fold enrichment (6-mer frequency, TF over GST control)","1.41 fold enrichment (6-mer frequency, TF over GST control)"
TAGGGT,"1.04 fold enrichment (6-mer frequency, TF over GST control)","1.03 fold enrichment (6-mer frequency, TF over GST control)","1.11 fold enrichment (6-mer frequency, TF over GST control)","1.03 fold enrichment (6-mer frequency, TF over GST control)","1.16 fold enrichment (6-mer frequency, TF over GST control)","1.09 fold enrichment (6-mer frequency, TF over GST control)","1.13 fold enrichment (6-mer frequency, TF over GST control)","1.1 fold enrichment (6-mer frequency, TF over GST control)","1.04 fold enrichment (6-mer frequency, TF over GST control)"
